The record followed here is PubChem BioAssay (NCATS).

Test [1] can be described thus: HPAF-II 24hr Apoptosis Induction qHTS against the NCATS CANVASS Library (AID 1347356). Also: 0% is about no effect. An outline of the steps:
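Luminescent caspase-3/7 signal (DEVD substrate, Caspase-Glo) served as read-out, taken 15 min after reagent addition to HPAF-II cells exposed 24 h to compounds.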

Test [2] can be described thus: HEK293 18hr Apoptosis Induction qHTS against the NCATS CANVASS Library (AID 1347357). Also: 0% is about no effect. An outline of the steps: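 HEK293 cells (500/well, DMEM + 10% FBS) treated with an 11-point series for 18 h at 37 degrees C. Caspase-3/7 activity read by Caspase-Glo luminescence after 15 min at room temperature.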
A short description of test [3]: HEK293 24hr Apoptosis Induction qHTS against the NCATS CANVASS Library (AID 1347359). Also: 0% is about no effect. An outline of the steps: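 HEK293 cells (500/well, DMEM + 10% FBS) were exposed to compounds in an 11-point series for 24 hours at 37 degrees C, then caspase-3/7 activity was read by Caspase-Glo DEVD luciferase luminescence after 15 min.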
Test [4] in a line: HPAF-II 18hr Apoptosis Induction qHTS against the NCATS CANVASS Library (AID 1347360). Also: 0% is about no effect. An outline of the steps:
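HPAF-II cells at 500/well were exposed for 18 h at 37 C to an 11-point compound series. Caspase-3/7 activity was read by Caspase-Glo luminescence after 15 min at RT.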

The target of test [5] is Luciferin 4-monooxygenase (Photinus pyralis) (UniProt P08659). Briefly: Firefly luciferase counterscreen qHTS: Assay Interference Panel against the NCATS CANVASS Library (AID 1347363). Also: 0% is about no effect. In a few lines: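 Purified P. pyralis luciferase was added to compounds (11-point series) preincubated 15 min at room temperature with substrate containing 0.013 mM D-luciferin and 0.013 mM ATP; luminescence was read after 5 min.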
Luciferin 4-monooxygenase (Photinus pyralis), sequence (P08659 whole entry, looked up): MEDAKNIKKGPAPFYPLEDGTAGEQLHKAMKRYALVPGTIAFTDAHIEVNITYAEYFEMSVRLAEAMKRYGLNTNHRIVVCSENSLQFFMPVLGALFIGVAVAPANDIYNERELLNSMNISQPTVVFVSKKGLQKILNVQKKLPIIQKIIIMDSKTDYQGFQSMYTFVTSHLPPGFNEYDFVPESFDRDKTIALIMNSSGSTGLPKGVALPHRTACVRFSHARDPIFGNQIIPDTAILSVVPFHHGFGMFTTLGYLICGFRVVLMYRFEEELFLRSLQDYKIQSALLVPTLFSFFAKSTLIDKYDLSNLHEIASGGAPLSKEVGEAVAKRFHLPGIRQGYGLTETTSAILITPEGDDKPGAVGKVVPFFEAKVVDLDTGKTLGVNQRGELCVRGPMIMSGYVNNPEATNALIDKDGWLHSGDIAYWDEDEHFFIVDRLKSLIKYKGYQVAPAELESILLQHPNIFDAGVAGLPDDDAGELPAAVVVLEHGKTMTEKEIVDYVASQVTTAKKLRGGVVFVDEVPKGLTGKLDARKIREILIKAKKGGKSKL

A short description of test [6]: qHTS for ATAD5 Agonist screened against the NCATS CANVASS Library (AID 1347367).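 Also: luciferase reporter driven by ATAD5 which rises upon DNA damage; 0% is about no effect.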 An outline of the steps: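 Luciferase reporter under ATAD5 control, stably integrated in HEK293T cells (2000/well). Compounds (11 points) incubated 16 h at 37C; viability read first by CellTiter-Fluor, then luminescence reporting ATAD5 activation. MMS positive control.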
Test [7] deals with Nuclear receptor subfamily 1 group I member 3 (Homo sapiens) (UniProt Q14994). Briefly: qHTS for Constitutive Androstane Receptor (CAR) Antagonist screened against the NCATS CANVASS Library (AID 1347372). Also: potency is read from the fitted curve at half-maximal effect.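 As to activity change, negative = inhibition: cells stimulated with 50 nM CITCO agonist so inhibition reflects antagonism; % is scaled to controls: 0 for no effect and ±100 for the full control effect.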 An outline of the steps:
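HepG2 cells stably carrying hCAR and a CYP2B6-2.2kb luciferase reporter were exposed to compounds plus 50 nM CITCO for 24hr at 37C. CAR activity was read by ONE-Glo luminescence, with viability measured first by CellTiter-Fluor.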

Test [8] in a line: 10-beta competent E. coli microbial cell viability qHTS against the NCATS CANVASS Library (AID 1347376). Also: 0% is about no effect. An outline of the steps: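 E. coli 10-beta, 0.2 OD; cpds 11-pt; o/n 37C, 5% CO2; BacTiter-Glo 20 min RT; luminescence (ATP) = viable cells. Daunomycin ctrl.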
Test [9] in a line: qHTS for H2AX Agonists against the NCATS CANVASS Library (AID 1347378). Also: 0% is about no effect. In a few lines:
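CHO-K1 cells (1000/well, overnight at 37C) exposed to compounds at several concentrations for 3 hr at 37C, 0.76% DMSO final. Lysates read by TR-FRET (phospho-H2AX S139 Eu-cryptate antibody / H2AX-d2 antibody) after 24 hr at room temperature; 665/615 nm ratio.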

Test [10] in a line: Inflammasome Signaling qHTS Counterscreen: IL-1-beta AlphaLISA counterscreen against the NCATS CANVASS Library (AID 1347381).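 Also: cell-free check with purified IL-1β in medium and no THP-1 cells; 0% is about no effect.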 In a few lines:
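Cell-free interference check: compounds added to medium spiked with 4 pg purified IL-1β. Anti-IL-1β acceptor beads (6 ug/mL) with 0.6 nM biotinylated antibody added for 1 h at RT, then streptavidin donor beads (24 ug/mL) for 30 min in the dark. AlphaLISA read at 680/615 nm.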

Test [11] in a line: Cytotoxicity qHTS for assessment of Hepg2 cells membrane integrity screened against the NCATS CANVASS Library (AID 1347387). In a few lines:
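qHTS, 11-pt conc. series, 0.59 nM - 46 uM final; HepG2 2000 cells/well, overnight attachment; 5 hr compound exposure 37C/5% CO2; CytoTox-ONE, 10 min RT; fluorescence ex560/em590 = LDH from damaged membranes.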

A short description of test [12]: qHTS to identify inhibitors of the type 1 interferon - major histocompatibility complex class I in skeletal muscle: primary screen against the NCATS Mechanism Interrogation Plate v5.0 (MIPE) Libary (AID 1347411). Also: potency is read from the fitted curve at half-maximal effect; nearly all actives have a fitted effect of over 65% in size. In a few lines:
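Luminescence from HiBiT-tagged endogenous HLA-B*08:01 served as the MHC class I read-out. CRISPR-engineered C25cl48 human myoblasts received 4.0 ng/ml IFN-beta plus compound for 24 hrs, with an 11-point, 1:3 series topping at 46 uM final.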

Test [13] in a line: Primary qHTS for inhibitors of nuclear receptor binding SET domain protein 2 (NSD2) in an isogenic RCH-ACV NSD2 p.E1099K mutant (9B) (AID 1645876). Also: potency is read from the fitted curve at half-maximal effect; nearly all actives have a fitted effect of over 70% in size.
Test [14] is described as follows: Primary qHTS for inhibitors of nuclear receptor binding SET domain protein 2 (NSD2) in an RCH-ACV wild type WT cells (2C) (AID 1645877). Also: potency is read from the fitted curve at half-maximal effect; nearly all actives have a fitted effect of over 70% in size.
Test [15] can be described thus: qHTS drug screen for cell cycle checkpoint inhibitors in PARPi-resistant BRCA-mutant ovarian cancer cell lines. (AID 1963452; calls by dose curve; also: potency is read from the fitted curve at half-maximal effect). The conditions noted are these: PEO1/OlaR viability, CellTiter-Glo luminescence, 96 h; for Z-AUC: stronger effect = lower value. In a few lines: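 PEO1, PEO4 and PEO1/OlaR ovarian cancer cells, 600 per well, exposed 96 h at 37C to a dilution series. Viability read by CellTiter-Glo luminescence, normalized to DMSO and empty wells; activity summarized as Z-AUC.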

The nature of test [16]: qHTS assay to identify inhibitors of the type 1 interferon - major histocompatibility complex class I in skeletal muscle: Counter screen cell viability and HiBit confirmation (AID 1347412). Also: nearly all actives have a fitted effect of over 60% in size. Also: potency is read from the fitted curve at half-maximal effect. As to activity change, negative = inhibition: % is scaled to controls: 0 for no effect and ±100 for the full control effect. As to conditions: iHSKM muscle cells + IFN-b, HiBiT or CellTiter-Glo, 24 h. In a few lines: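 CRISPR HLA-B*08:01-HiBit immortalized human myoblasts (C25cl48) stimulated with 4 ng/ml IFN-beta and compounds (12-point 1:3, top 46 uM final) for 24 h at 37 C. Duplicate plates read by HiBit lytic luminescence or CellTiter Glo ATP.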

Test [17] is described as follows: MCF7 Cancer Cell Toxicity qHTS against the NCATS CANVASS Library (AID 1347369). In a few lines:
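MCF7 cells (500/well) were exposed 72 h at 37 °C to compounds in an 11-point series. Viability was read as ATP content by CellTiterGlo luminescence.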

Test [18] has as its target Nuclear receptor subfamily 1 group I member 3 (Homo sapiens) (UniProt Q14994). Briefly: qHTS for Constitutive Androstane Receptor (CAR) Agonist screened against the NCATS CANVASS Library (AID 1347373).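 Also: every well also contained 1.5 µM PK11195 alongside the test compound; 0% is about no effect.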 An outline of the steps: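 HepG2-hCAR-CYP2B6 cells, 2500/well, attached 4hr; cpd + PK11195 1.5uM final; 24hr 37C 5% CO2. CellTiter-Fluor viability read, then ONE-Glo luminescence for CAR activation.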

The target of test [19] is Glutathione peroxidase 1 (Homo sapiens) (UniProt P07203). Briefly: Primary qHTS Assay for Inhibitors of Recombinant Selenoprotein Glutathione Peroxidase 1 (GPX1) (AID 1845191). Also: nearly all actives have a fitted effect of over 65% in size. An outline of the steps: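 Recombinant GPX1 (10 nM final) was preincubated with compound for 30 min at room temperature, then reacted with 1 mM GSH, 0.5 mM CHP, 0.5 mM NADPH and 100 nM glutathione reductase; NADPH fluorescence (340/450 nm) was read at 0 and 15 min.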
Glutathione peroxidase 1 (Homo sapiens), sequence (P07203 whole entry, looked up): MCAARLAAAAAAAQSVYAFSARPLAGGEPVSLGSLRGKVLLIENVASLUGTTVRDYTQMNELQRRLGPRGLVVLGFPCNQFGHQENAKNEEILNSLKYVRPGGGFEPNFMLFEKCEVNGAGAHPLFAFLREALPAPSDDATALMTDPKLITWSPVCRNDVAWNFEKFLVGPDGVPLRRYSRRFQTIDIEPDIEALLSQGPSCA

For test [20], the target named is Phospholipid hydroperoxide glutathione peroxidase GPX4 (Homo sapiens) (UniProt P36969). Briefly: Primary qHTS Assay for Inhibitors of Recombinant Selenoprotein Glutathione Peroxidase 4 (GPX4) (AID 1845192). Also: % is scaled to controls: 0 for no effect and ±100 for the full control effect; nearly all actives have a fitted effect of over 65% in size. As to conditions: outcome: dose series up to 50 µM unless noted. An outline of the steps:
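GR-coupled readout: 100 nM GR, 1 mM GSH, 0.5 mM NADPH; NADPH fluorescence (ex 340/em 450 nm) read at t=0 and after 15 min RT. GPX4 200 nM, preincubated 30 min with compound; substrate 0.5 mM CHP.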

The mark [21] stands for this setting: measured here: PEO1 parental Z-AUC.

Results filed as inconclusive are left out. The source made the active and inactive calls. Unless noted, calls follow the shape of the dose curve; as a rule, active = well fitted curve in the direction sought with a large enough effect; inconclusive = small, poorly fitted or top-dose-only effect, or another doubt; inactive = no such curve, though single readings can be large; an effect the other way counts as inactive or inconclusive.

Nuclear receptor subfamily 1 group I member 3 (Homo sapiens), sequence (Q14994 whole entry, looked up): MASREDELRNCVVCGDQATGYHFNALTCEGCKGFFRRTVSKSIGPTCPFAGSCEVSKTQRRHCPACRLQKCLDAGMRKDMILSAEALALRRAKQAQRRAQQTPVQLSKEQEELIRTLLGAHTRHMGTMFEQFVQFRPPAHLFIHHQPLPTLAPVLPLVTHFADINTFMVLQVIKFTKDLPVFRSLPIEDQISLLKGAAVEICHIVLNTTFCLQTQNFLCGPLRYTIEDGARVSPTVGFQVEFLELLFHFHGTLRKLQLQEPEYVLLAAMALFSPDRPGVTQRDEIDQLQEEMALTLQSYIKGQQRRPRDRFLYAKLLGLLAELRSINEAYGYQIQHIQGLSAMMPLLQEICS
Phospholipid hydroperoxide glutathione peroxidase GPX4 (Homo sapiens), sequence (P36969 whole entry, looked up): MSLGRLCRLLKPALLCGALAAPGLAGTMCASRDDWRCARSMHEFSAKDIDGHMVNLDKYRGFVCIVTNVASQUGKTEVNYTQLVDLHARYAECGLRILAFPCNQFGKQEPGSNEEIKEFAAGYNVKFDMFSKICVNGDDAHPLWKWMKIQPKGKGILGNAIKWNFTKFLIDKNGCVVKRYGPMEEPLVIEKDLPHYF

Regarding `CN1CCc2cc3c(c4c2C1(C)C(=O)c1cc(O)ccc1-4)OCO3` (stereo not given), the call in test [1], in [8], in [10] and in test [11] was inactive. Further, the Potency entry in test [2], in test [3], in test [4], in test [5], in test [6] and in test [7] was “inactive” in each case. Besides, the Potency entry in test [9] is “inactive”.
With `COc1cc2c(NC3CCN(C4CCCCC4)CC3)nc(N3CCCN(C(C)C)CC3)nc2cc1OCCCN1CCCCC1`, the Potency in test [12] was 11700 nM (active); in test [13] it was 4680 nM (active); in test [14] it was 5250 nM (active); in [16] (HiBiT), 17600 nM (active); in [16] (Viability) it was 24900 nM (active). Moreover, the Z-AUC in test [15] is 1.47 (inactive); in test [15] (setting [21]), 1.1; in [15] (measured here: PEO4 Z-AUC), 0.674.
In the case of `O[C@H]1C=C2[C@H]3CN(Cc4cc5c(cc43)OCO5)[C@H]2C[C@@H]1O`, the compound was called inactive in test [1], in test [8], in [10] and in [11]. In addition, the Potency result in test [2], in test [3], in [4], in test [5], in test [6] and in [17] was “inactive” in each case. The Potency result in test [18] and in [9] was “inactive” each time. Moreover, the Potency in test [7] is 13200 nM (active).
As to `COc1cc(C2C3=C(Cc4cc5c(cc42)OCO5)C(=O)OC3)cc(OC)c1OC` (stereo not given), the compound was called inactive in [1], in [8], in test [10] and in [11]. The Potency result in test [2], in [3], in test [4], in test [5], in test [6] and in test [18] was “inactive” each time. For the same compound, the Potency entry in test [9] was “inactive”. For the same compound, the Potency in [7] is 117 nM (active).
As for `CC[C@@H](c1cc(OC)c(OC)cc1OC)[C@H](C)[C@@H](/C(C)=C/c1cc(OC)c(OC)cc1OC)c1cc(OC)c(OC)cc1OC`, the compound was called inactive in test [1], in test [8], in [10] and in test [11]. The Potency result in test [2], in [3], in test [4], in [5], in [6] and in [17] was “inactive” in each case. Moreover, the Potency entry in test [7], in [18] and in [9] was “inactive” in each case.
Take `O=C(/C=C/c1ccc(CN(CCO)CCc2c[nH]c3ccccc23)cc1)NO`: the Potency in [12] was 186 nM (active); in [13] it was 132 nM (active); in test [14], 132 nM (active); in test [15], 174 nM (active); in test [16] (HiBiT), 198 nM (active). The Potency entry in test [19] and in test [20] was “inactive” throughout. Besides, the Z-AUC is -1.35 in test [15] (setting [21]) and -1.27 in [15] (measured here: PEO4 Z-AUC). For the same compound, the activity change, negative = inhibition in [16] (Viability, at 45.9 µM (top of the series)) is -12.6% (inactive).
Regarding `C=C[C@@](C)(O)CC[C@@H]1[C@@]2(C)CCCC(C)(C)[C@@H]2CC[C@@]1(C)O`, the result in test [1], in test [8], in test [10] and in [11] was inactive. Also, the Potency entry in test [2], in test [3], in test [4], in [5], in [6] and in [17] was “inactive” each time. The Potency entry in test [18], in test [9] and in [19] was “inactive” in each case.
